ALDH1A1 block = qHTS Assay for Inhibitors of Aldehyde Dehydrogenase 1 (ALDH1A1). Purified ALDH1A1, NADH fluorescence, propionaldehyde substrate. Potency, µM (series often up to 75.3 µM), inactives show at the highest dose activity, negative = inhibition, hits mostly inhibitors. actives 7.3% (n = 220,000); active = well fitted inhibition curve with a large enough effect, not every such curve was filed as active; inconclusive = small, poorly fitted or top-dose-only effect, or another doubt; inactive = no such curve, though single readings can be large or run the other way;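 note: plate controls were no enzyme wells and a reference inhibitor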
Gal4-VP16 FLuc = VP16 counterscreen qHTS for inhibitors of ROR gamma transcriptional activity; Drosophila S2 Gal4-VP16 UAS-luciferase, luminescence, 20 h; Potency, µM (highest dose often 53.6 µM), inactives show top-dose activity, negative = inhibition, actives largely listed as inhibitors; actives 3.5% (n = 310,000); AID 2546, 2010;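 note: Gal4-VP16 expression switched on by copper sulfate through the metallothionein promoter; nearly all actives have a fitted effect of over 50% in size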
PLK1 PBD inh = qHTS for Inhibitors of PLK1-PDB (polo-like kinase 1 - polo-box domain): Primary Screen | Plk1 PBD binding of FITC phosphopeptide, fluorescence polarization | Potency, µM, inactives show max response, negative = inhibition, most hits filed as inhibitors | actives 2.8% (n = 360,000); note: series mostly up to about 57 µM; nearly all actives have a fitted effect of over 65% in size
RORg inh = qHTS for inhibitors of ROR gamma transcriptional activity. Drosophila S2 Gal4-RORgamma UAS-luciferase reporter, 20 h. Potency, µM (doses to about 53.6 µM), for the others: at the top dose activity change, negative = inhibition, most hits filed as inhibitors. actives 5.4% (n = 310,000). AID 2551, 2010; note: nearly all actives have a fitted effect of over 60% in size
Target sequence (P51450 whole entry, looked up, the tested form may be a part): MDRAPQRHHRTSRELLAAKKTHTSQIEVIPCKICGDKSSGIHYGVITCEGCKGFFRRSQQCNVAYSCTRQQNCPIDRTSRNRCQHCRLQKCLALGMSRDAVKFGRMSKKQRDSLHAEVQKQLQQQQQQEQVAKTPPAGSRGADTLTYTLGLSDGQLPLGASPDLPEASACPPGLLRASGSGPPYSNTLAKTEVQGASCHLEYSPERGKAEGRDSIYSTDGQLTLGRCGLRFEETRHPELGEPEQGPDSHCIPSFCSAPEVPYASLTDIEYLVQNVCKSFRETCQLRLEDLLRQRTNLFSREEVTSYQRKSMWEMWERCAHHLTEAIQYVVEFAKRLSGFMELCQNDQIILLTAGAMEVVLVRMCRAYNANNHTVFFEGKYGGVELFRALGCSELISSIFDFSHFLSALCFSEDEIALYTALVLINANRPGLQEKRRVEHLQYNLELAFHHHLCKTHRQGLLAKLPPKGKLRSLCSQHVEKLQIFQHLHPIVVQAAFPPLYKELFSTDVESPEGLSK
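Stable Schneider cell line, Gal4 DNA-binding domain fused to ROR gamma, UAS-luciferase. Cmpd 1 hr RT → CuSO4 700 uM final → 20 hr RT → luciferase reagent 10 min → luminescence.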
Sfp PPTase inh = qHTS Assay for Inhibitors of Bacillus subtilis Sfp phosphopantetheinyl transferase (PPTase); 4'-phosphopantetheinyl transferase ffp (Bacillus subtilis), Q9F4F7; Biochemical Sfp PPTase activity, qHTS; Potency, µM, for inactives: largest response in the series, negative = inhibition, actives largely listed as inhibitors; actives 3.5% (n = 310,000);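 note: the enzyme is Sfp with the accession as filed and its product quenches rhodamine fluorescence; 0% = enzyme reaction without inhibitor and -100% = no enzyme wells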
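Step 1, compound plus 15 nM Sfp-PPTase, 15 min, room temperature. Step 2, add rhodamine-CoA (5 uM) and BHQ-2-YbbR (12.5 uM). Step 3, read 525/598 nm fluorescence at 0 and 30 min.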
* marks the source's active call; other numbers are inactive results; ? = inconclusive; / = not tested or not shown; [ ] = dose if it differs, or a comment. Most compounds without a hit are left out; they make up all but 12% or so of the library. Unless noted, calls come from the whole dose curve; as a rule, active = well fitted curve in the direction sought with a large enough effect; inconclusive = small, poorly fitted or top-dose-only effect, or another doubt; inactive = no such curve, though single readings can be large; an effect the other way counts as inactive or inconclusive. Unless noted, % is set by controls: 0 for no effect and ±100 for the full control effect; potency is the fitted concentration of half-maximal effect.

SMILES	ALDH1A1 block	Gal4-VP16 FLuc	PLK1 PBD inh	RORg inh	Sfp PPTase inh
O=S(=O)(c1ccc(N2CCN(c3ccc(F)cc3)CC2)cc1)N1CCCC1	10.6%	-5.7%	0.2%	7.9%	22.6%
COc1ccc(OC)c(Nc2cc(C)nc3ccccc23)c1	6.6%	-0.1%	-2.5%	-14.1%	4.3%
CC1CC(C)(C)NC(=S)N1CCC(=O)N1CCc2ccccc21 (stereo not drawn)	?	?	-17.8%	6.31µM*	4.9%
CCc1cccc(NC(=S)N(CCN(C)C)C(C)c2ccncc2)c1 (stereo not drawn)	/	-2.1%	0.1%	14.1µM*	19.2%
Cc1ccc(Nc2nc(N/N=C/c3c[nH]c4ccccc34)nc(N3CCOCC3)n2)cc1	-5.1%	?	-8.7%	11.2µM*	8.5%
CCN(CC)S(=O)(=O)c1ccc(N2CCOCC2)c(NC(=O)c2cc3ccccc3o2)c1	/	/	-1.2%	/	/
Cc1ccc2c(c1)Sc1ccccc1CC2=O	17.8µM*	-2.4%	-10.9%	?	-22.3%
CC(C)(C)c1ccc(C(=O)N2[C@H](COCc3ccccc3)C=CS2(=O)=O)cc1	/	/	-19.6%	/	/
Cc1ccc(C)c(C(C)NC(=O)c2ccc(Br)o2)c1 (stereo not drawn)	3.98µM*	?	-19.8%	?	50.1µM*
CSc1ccc(/C=N/NC(=O)CNc2cccc3ccccc23)cc1	-1.6%	?	-2.0%	35.5µM*	12.8%
CCCC(C(=O)Nc1ccc2c(C)cc(=O)oc2c1)c1ccccc1 (stereo not drawn)	/	-13.9%	-9.3%	16.8%	-19.0%
COc1ccc(CCNC(=O)Cn2c(=O)n(-c3cc(F)ccc3F)c(=O)c3sccc32)cc1OC	1µM*	-13.1%	-2.5%	10.3%	15.7%
CCOC(=O)Cc1ccc(NC(=O)c2ccc(C(C)(C)C)cc2)cc1	-6.3%	?	5.32µM*	0.199µM*	24.5%
CSc1ccccc1NC(=O)c1ccccc1	-4.3%	-0.9%	-7.7%	0.6%	21.3%
O=C(Nc1ncc(Cc2cccc(C(F)(F)F)c2)s1)c1ccc(-c2cccc([N+](=O)[O-])c2)o1	6.5%	4.47µM*	-11.8%	7.08µM*	19.9%
CCc1nnc(NC(=O)CSc2nc3cccnc3n2C2CCCCC2)s1	1.7%	?	-3.6%	10µM*	-12.3%
CCCc1cc(=O)[nH]c(SCC(=O)c2cc(C)n(-c3cc(C)on3)c2C)n1	-7.8%	4.4%	-1.3%	24.9%	19.9%
O=S(=O)(Nc1ccc(S(=O)(=O)N2CCCC2)cc1)c1ccc(F)cc1	/	0.5%	-11.9%	-0.7%	7.9%
O=C(O)C=C1CCN(c2ncc(C(F)(F)F)cc2Cl)CC1	12.5%	7.4%	-11.5%	-4.8%	9.4%
O=C(Cc1ccc(F)cc1)NC1CCCCCC1	/	0.5%	-14.0%	-2.5%	24.8%
CN(C)CCCNc1nc(-c2ccccc2)c2c(c1C#N)CC(C)(C)OC2	/	-8.4%	23.8µM*	6.0%	3.0%
CCn1c(CSc2nc3ccccc3[nH]2)nc2cc(C(=O)O)ccc21	?	-14.7%	-19.4%	3.9%	2.5%
CC(C)(C)c1nnc(NC(=O)c2ccc3c(c2)OCO3)s1	/	?	5.97µM*	-67.0%	22.4µM*
Cc1ccc2cc(CN(CC3CCCO3)S(=O)(=O)c3ccccc3)c3nnnn3c2c1 (stereo not drawn)	7.08µM*	8.7%	-7.6%	-22.8%	13.8%
CCOC(=O)c1sc(NC(=O)CCN2C(=O)c3ccccc3C2=O)c(C(=O)OCC)c1C	?	0.1%	?	24.2%	-1.8%
SMILES	ALDH1A1 block	Gal4-VP16 FLuc	PLK1 PBD inh	RORg inh	Sfp PPTase inh
CCOc1ccccc1C(=O)Oc1ccc2ccc(=O)oc2c1	/	-2.5%	-11.0%	-22.1%	10.4%
Cc1cccc(C)c1NC(=O)C(C1CC1)n1c(-c2ccc(C(F)(F)F)cc2)nc2ccccc21 (stereo not drawn)	/	/	-0.1%	/	/
Fc1cnc(Cl)nc1NC1CCCCC1	/	-1.4%	21.2µM*	16.2%	16.3%
Cc1nnc(NC(=O)CSc2ccc(-c3cccnc3)nn2)s1	-12.8%	9.5%	-14.4%	-2.2%	39.8µM*
O=C(Nc1ccc(NC(=O)C2CCCCC2)cn1)c1ccco1	2.2%	8.91µM*	-2.8%	?	-6.3%
CC(=O)NC(c1ccc2ccccc2c1)c1ccc2cccnc2c1O (stereo not drawn)	/	1.58µM*	2.0%	5.01µM*	-12.8%
CC(C)OC(=O)CC1C(=O)NCCN1C(=S)NC(=O)c1cccs1 (stereo not drawn)	?	11.2µM*	-9.2%	2.51µM*	56.2µM*
CS(=O)(=O)c1ncc(Cl)c(C(=O)Nc2ccc(N3CCOCC3)cc2)n1	10µM*	3.16µM*	?	3.16µM*	-41.7%
O=C(N/N=C/c1ccc(-c2cccc(C(F)(F)F)c2)o1)c1cccc(F)c1	?	1.26µM*	-1.3%	2µM*	-2.4%
COc1ccc2[nH]c(=O)c(CN(CC3CCCO3)C(=S)Nc3cccc(C)c3)cc2c1 (stereo not drawn)	?	-6.7%	0.8%	10.5%	56.2µM*
N#Cc1cc2c(nc1SCc1cccnc1)CCCCC2	?	7.8%	-6.0%	-20.9%	79.4µM*
Cc1nc(SCCC(=O)O)c2cc(-c3ccccc3)sc2n1	/	0.501µM*	-13.1%	0.891µM*	12.1%
O=S(=O)(Nc1ccc(S(=O)(=O)N2CCCCC2)cc1)c1cccs1	12.6µM*	3.1%	-15.0%	14.9%	17.3%
O=C(CN1CCN(c2ncccn2)CC1)N1CCCC1	?	-7.4%	2.5%	2.2%	?
Cn1cc(C(=O)C(=O)NC2CC2)c2ccccc21	/	/	26.7µM*	/	/
COc1ccc(C2OC3C(CO)OC(n4cnc5c(=O)[nH]c(N)nc54)C3O2)cc1 (stereo not drawn)	1.8%	-7.7%	/	4.6%	5.9%
COc1cc(/C=C2\C(=N)N3N=C(S(C)(=O)=O)SC3=NC2=O)ccc1OCCOc1ccccc1C	/	-1.0%	?	29.1%	?
O=C1CC(C(=O)O)C(c2ccccc2)c2ccccc21 (stereo not drawn)	/	/	-0.2%	/	/
CC1CCC/C=C/C(=O)c2c(O)cc(O)cc2CC(=O)O1 (stereo not drawn)	/	22.4µM*	?	?	-18.2%
CC1CCCCN1C(=O)CSc1nnc(-c2cccs2)o1 (stereo not drawn)	/	-1.5%	-9.5%	-18.6%	5.8%
C#CCn1c(=O)c2c(nc(/C=C/c3cccc(OC)c3)n2C)n(CCCO)c1=O	/	-0.9%	/	23.4%	25.0%
FC(F)Oc1ccc(-c2csc(NNC3=NCCCCC3)n2)cc1	?	4.1%	3.77µM*	?	22.4µM*
CN(C)c1cccc(F)c1C(=O)NC(=O)Nc1ccc(Cl)cc1	/	/	-0.8%	/	/
NC(=O)c1ccc(NC(=O)COC(=O)/C=C/c2ccc(Br)o2)cc1	/	/	-23.7%	/	/
N#CC(=C(O)CN1CCN(c2ccccc2F)CC1)c1nc(-c2ccccc2)cs1	/	/	-13.7%	/	/
CC(C)Cc1nc2sc3c(c2c(=O)n1N)CC(C(C)C)OC3 (stereo not drawn)	/	1.2%	16.8µM*	-5.8%	18.0%

Screening data deposited in PubChem BioAssay by National Center for Advancing Translational Sciences (NCATS).
